In PubChem BioAssay (NCATS) one finds Potency, activity and activity change, negative = inhibition data, which are given here for 15 compounds.

SMILES strings stand for the structures. Values joined by “and” are separate entries in the source; they are usually repeats but may differ in a detail not shown here. Equal values may be shown once. Results filed as inconclusive are left out. Where a structure was tested more than once in an assay, its records may differ in their call. Active and inactive are the calls of the source. Unless noted, the call rests on the fitted dose curve; in most records, active means well fitted curve in the direction sought with a large enough effect; inconclusive means small, poorly fitted or top-dose-only effect, or another doubt; inactive means no such curve, though single readings can be large; an effect the other way counts as inactive or inconclusive.

Assay [1] can be described thus: Primary qHTS for small molecule stabilizers of the endoplasmic reticulum resident proteome: Secreted ER Calcium Modulated Protein (SERCaMP) assay (AID 1508630). Further: on the % scale 0 is the no-effect control and ±100 the full control effect. Put shortly:
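The SH-SY5Y reporter protocol was run at 3 concentrations up to 38.3 uM (primary) or 11 concentrations (follow-up): 16 h compound, 100 nM thapsigargin for 4 h, then extracellular luciferase luminescence.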
Background: In qHTS, concentration-response curves come from the screen itself.

Assay [2] deals with Cytochrome P450 2D6 (Homo sapiens) (UniProt P10635). Put plainly: Cytochrome P450 family 2 subfamily D member 6 (CYP2D6) small molecule antagonists: luciferase biochemical (cell-free) qHTS assay (AID 1645840; active means well fitted curve in the direction sought with a large enough effect in the repeat runs; an effect the other way counts as inactive or inconclusive; further: nearly all actives have a fitted effect of over 55% in size; further: potency means the concentration at half of the fitted maximal effect; on activity change, negative = inhibition: on the % scale 0 is the no-effect control and ±100 the full control effect). Put shortly: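 P450-Glo CYP2D6 system: proluciferin substrate converted by enzyme to luciferin, read by luminescence proportional to activity. Enzyme-substrate mix with compound 10 min at room temperature, then NADPH regeneration 1 h before detection reagent.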

A short description of assay [3]: Primary qHTS for inhibitors of nuclear receptor binding SET domain protein 2 (NSD2) in an isogenic RCH-ACV NSD2 p.E1099K mutant (9B) (AID 1645876). Further: nearly all actives have a fitted effect of over 70% in size. Further: potency means the concentration at half of the fitted maximal effect.
The target of assay [4] is Catechol O-methyltransferase (Homo sapiens) (UniProt P21964). Put plainly: Confirmatory Screen for Target Class Profiling of Small Molecule Inhibitors of Methyltransferases (AID 1745852). On activity change, negative = inhibition: on the % scale 0 is the no-effect control and ±100 the full control effect. Particulars: MTase-Glo luminescence, SAH detection, recombinant enzyme; measured here: COMT max response; stronger effect = lower value.
Assay [5] addresses Guanidinoacetate N-methyltransferase (Homo sapiens) (UniProt Q14353). Described as above. Particulars: MTase-Glo luminescence, SAH detection, recombinant enzyme; activity change, negative = inhibition: at 57.3 µM (top of the series).
The target of assay [6] is Nicotinamide N-methyltransferase (Homo sapiens) (UniProt P40261). The description is as above. Particulars: MTase-Glo luminescence, SAH detection, recombinant enzyme; measured here: NNMT max response; stronger effect = lower value.
The target of assay [7] is Phenylethanolamine N-methyltransferase (Homo sapiens) (UniProt P11086). The assay is described as above. Particulars: MTase-Glo luminescence, SAH detection, recombinant enzyme; measured here: PNMT max response; stronger effect = lower value.
A short description of assay [8]: Primary qHTS for inhibitors of nuclear receptor binding SET domain protein 2 (NSD2) in an RCH-ACV wild type WT cells (2C) (AID 1645877). Further: nearly all actives have a fitted effect of over 70% in size. Further: potency means the concentration at half of the fitted maximal effect.
Assay [9] in a line: NCATS anti-infectives library activity on HEK293 viability as a counter-qHTS vs the C. elegans viability qHTS (AID 1745854). Further: potency means the concentration at half of the fitted maximal effect. Put shortly:
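Cytotoxicity counter-screen to a worm viability qHTS: CellTiter-Glo luminescence read 10 min after reagent addition. Compounds (final up to 41.7 uM, a 1:5 dilution series) incubated 24 hr at 37C with 1,500 HEK293 cells per well; digitonin control.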

Assay [10] concerns the target Cytochrome P450 2C9 (Homo sapiens) (UniProt P11712). Put plainly: Cytochrome P450 family 2 subfamily C member 9 (CYP2C9) small molecule antagonists: luciferase biochemical (cell-free) qHTS assay (AID 1645842; active means well fitted curve in the direction sought with a large enough effect in the repeat runs; an effect the other way counts as inactive or inconclusive; further: nearly all actives have a fitted effect of over 55% in size; further: potency means the concentration at half of the fitted maximal effect; on activity change, negative = inhibition: on the % scale 0 is the no-effect control and ±100 the full control effect). In a few lines:
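P450-Glo CYP2C9 system: proluciferin substrate with enzyme in mix containing 0.4% BSA, 10 min at room temperature, then NADPH regeneration solution added and incubated 1 h at 37C. Detection reagent stopped reaction; luminescence read after 20 min as RLU.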

Cytochrome P450 2C9 (Homo sapiens), sequence (P11712 whole entry, looked up): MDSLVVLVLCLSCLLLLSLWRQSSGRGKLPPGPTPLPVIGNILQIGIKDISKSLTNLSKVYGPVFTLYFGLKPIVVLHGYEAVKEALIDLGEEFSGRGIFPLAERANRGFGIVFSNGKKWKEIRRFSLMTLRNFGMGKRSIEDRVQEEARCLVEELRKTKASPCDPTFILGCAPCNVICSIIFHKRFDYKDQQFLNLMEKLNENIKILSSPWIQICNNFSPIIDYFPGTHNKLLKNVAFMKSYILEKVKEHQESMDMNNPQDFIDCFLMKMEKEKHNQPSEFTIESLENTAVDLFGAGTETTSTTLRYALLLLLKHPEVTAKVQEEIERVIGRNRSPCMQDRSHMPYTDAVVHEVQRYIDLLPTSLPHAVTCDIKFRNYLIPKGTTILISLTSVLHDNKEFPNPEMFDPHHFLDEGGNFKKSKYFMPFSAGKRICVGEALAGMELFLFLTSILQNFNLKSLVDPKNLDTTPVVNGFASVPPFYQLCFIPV
Cytochrome P450 2D6 (Homo sapiens), sequence (P10635 whole entry, looked up): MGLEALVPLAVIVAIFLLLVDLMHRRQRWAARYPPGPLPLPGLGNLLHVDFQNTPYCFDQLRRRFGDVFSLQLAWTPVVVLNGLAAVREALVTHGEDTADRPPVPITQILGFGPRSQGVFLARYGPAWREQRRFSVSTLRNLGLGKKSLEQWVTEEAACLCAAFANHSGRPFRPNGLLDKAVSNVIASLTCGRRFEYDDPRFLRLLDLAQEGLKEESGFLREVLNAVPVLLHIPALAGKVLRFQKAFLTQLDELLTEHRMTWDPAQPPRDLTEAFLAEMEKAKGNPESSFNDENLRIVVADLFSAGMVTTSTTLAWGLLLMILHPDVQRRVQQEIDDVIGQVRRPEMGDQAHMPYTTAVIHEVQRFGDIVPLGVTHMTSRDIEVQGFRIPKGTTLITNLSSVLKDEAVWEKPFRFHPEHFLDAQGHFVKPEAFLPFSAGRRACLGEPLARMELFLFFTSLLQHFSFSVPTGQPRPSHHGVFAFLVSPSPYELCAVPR
Nicotinamide N-methyltransferase (Homo sapiens), sequence (P40261 whole entry, looked up): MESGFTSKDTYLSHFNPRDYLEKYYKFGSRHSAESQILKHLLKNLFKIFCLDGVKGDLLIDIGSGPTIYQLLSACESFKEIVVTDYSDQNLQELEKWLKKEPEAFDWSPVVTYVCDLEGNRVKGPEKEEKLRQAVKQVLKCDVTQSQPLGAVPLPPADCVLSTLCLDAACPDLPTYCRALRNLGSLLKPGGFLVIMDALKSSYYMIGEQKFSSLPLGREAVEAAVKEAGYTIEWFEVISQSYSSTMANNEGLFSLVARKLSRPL
Phenylethanolamine N-methyltransferase (Homo sapiens), sequence (P11086 whole entry, looked up, the tested form may be a part): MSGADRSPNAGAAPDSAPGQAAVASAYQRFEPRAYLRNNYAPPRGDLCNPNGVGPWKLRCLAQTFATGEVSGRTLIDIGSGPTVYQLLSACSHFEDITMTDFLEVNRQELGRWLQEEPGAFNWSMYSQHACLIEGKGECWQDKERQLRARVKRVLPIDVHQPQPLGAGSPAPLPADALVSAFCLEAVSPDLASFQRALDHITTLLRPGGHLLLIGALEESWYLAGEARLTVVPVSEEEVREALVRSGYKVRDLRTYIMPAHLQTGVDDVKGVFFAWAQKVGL
Catechol O-methyltransferase (Homo sapiens), sequence (P21964 whole entry, looked up): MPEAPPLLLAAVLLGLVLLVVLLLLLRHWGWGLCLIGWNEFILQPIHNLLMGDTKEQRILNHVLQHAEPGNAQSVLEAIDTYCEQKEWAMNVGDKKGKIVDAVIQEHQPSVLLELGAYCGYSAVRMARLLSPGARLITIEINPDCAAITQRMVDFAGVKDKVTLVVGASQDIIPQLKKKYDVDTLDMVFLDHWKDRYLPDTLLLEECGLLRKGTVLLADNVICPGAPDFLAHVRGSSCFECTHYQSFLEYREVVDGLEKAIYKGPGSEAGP

`COc1cc2c(Nc3ccc(Br)cc3F)ncnc2cc1OCC1CCN(C)CC1`: the Potency entry in assay [1] and in assay [2] was “inactive” each time. For the same compound, the Potency result in assay [3] is “inactive and 3.65 µM (active) and 13.2 µM (active)”. Also, the activity was -17.2% in assay [4], -14.2% in assay [6] and -14.3% in assay [7]. For the same compound, in assay [5], the activity change, negative = inhibition is -2.94%.

Regarding `CC(=O)Oc1ccccc1C(=O)Nc1ncc([N+](=O)[O-])s1`, the Potency result in [1], in assay [3], in assay [8] and in assay [9] was “inactive” throughout. Besides, in assay [2], the Potency is 8.71 µM (active).

For the compound `CC(N)C12CC3CC(CC(C3)C1)C2` (stereo unspecified), the Potency entry in assay [1], in assay [2], in assay [10], in assay [3] and in assay [9] was “inactive” throughout.

Consider `CN(C)c1ccc(C(=C2C=CC(=[N+](C)C)C=C2)c2ccc(N(C)C)cc2)cc1`, for which the Potency result in assay [1] is “inactive”. The Potency in [2] was 3.09 µM (active); in [3], 33.5 nM (active) and 296 nM (active); in [8] it was 42.2 nM (active) and 263 nM (active).

In the case of `CCCCOc1ccc(CC(=O)NO)cc1`, in [1], the Potency result was “inactive”. Also, the Potency is 12.3 µM (active) in assay [2]; 17.4 µM (active) in [10]; “inactive and 16.6 µM (active)” in assay [3].

`Cc1ccnc2c1NC(=O)c1cccnc1N2C1CC1`: the Potency entry in [1], in assay [2], in [10] and in assay [9] was “inactive” each time.

For the compound `Nc1nc(F)nc2c1ncn2[C@@H]1O[C@H](CO)[C@@H](O)[C@@H]1O`, the Potency result in [1] and in assay [2] was “inactive” throughout. Also, the Potency in assay [3] is 2.09 µM (active) and 94.4 nM (active) and 1.29 µM (active); in assay [8] it was 2.63 µM (active) and 84.1 nM (active) and 1.29 µM (active).

In the case of `CNNCc1ccc(C(=O)NC(C)C)cc1`, the Potency result in assay [1], in [2], in assay [10], in [3] and in [8] was “inactive” throughout.

`C1CCC(C(CC2CCCCN2)C2CCCCC2)CC1` (stereo unspecified): the Potency result in assay [1] is “inactive”. Also, the Potency in assay [2] is 0.138 µM (active); in assay [3], 7.42 µM (active); in [8] it was 8.33 µM (active); in [9] it was 15.8 µM (active).

On to `CCCCc1oc2ccc(NS(C)(=O)=O)cc2c1C(=O)c1ccc(OCCCN(CCCC)CCCC)cc1`, for which, in assay [1], the Potency entry was “inactive”. The Potency was 2.75 µM (active) and 3.38 µM (active) in [2]; 2.99 µM (active) and 11.5 µM (active) and 5.9 µM (active) in assay [3].

`CNS(=O)(=O)Cc1ccc2[nH]cc(CCN(C)C)c2c1`: the Potency result in [1], in [2], in assay [10], in assay [3] and in assay [8] was “inactive” throughout.

As for `CCc1c2c(nc3ccc(OC(=O)N4CCC(N5CCCCC5)CC4)cc13)-c1cc3c(c(=O)n1C2)COC(=O)[C@]3(O)CC`, the Potency result in [1] and in assay [2] was “inactive” in each case. Further, the Potency in [3] is 750 nM (active) and 235 nM (active).

As for `COC(=O)Nc1nc2ccc(S(=O)c3ccccc3)cc2[nH]1` (stereo unspecified), the Potency entry in [1] and in [10] was “inactive” throughout. In addition, the Potency in assay [2] was 12.3 µM (active); in [3] it was 10.5 µM (active) and 596 nM (active); in [8], 7.42 µM (active) and 335 nM (active).

Consider `C[C@@H](NCCCc1cccc(C(F)(F)F)c1)c1cccc2ccccc12`, for which the Potency entry in assay [1] was “inactive”. Further, the Potency in [2] was 30.9 nM (active) and 19 nM (active); in [10] it was 26.8 µM (active); in [3], 13.3 µM (active) and 18.6 µM (active).

Consider `O[C@@H](CNC[C@H](O)[C@H]1CCc2cc(F)ccc2O1)[C@@H]1CCc2cc(F)ccc2O1`, for which the Potency result in assay [1] was “inactive”. Further, the results for the Potency in [2] and in [3] were 0.0389 µM (active) and 11.9 µM (active), respectively.
